# Reference: PubChem BioAssay (EPA / NIEHS)
# Active and inactive are the calls of the source. How the source made its calls: active means hit-call score of the fitted dose curve at least 0.9, where 1 is the maximum; inactive means score below 0.9.
# Assay: BSK_3C_SRB: Viability Assessment in the BioMAP Diversity Plus: 3C Assay (AID 2283023);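 further: fitted both ways against DMSO so a hit may be signal rise or drop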
# Conditions: primary human endothelial cells (HUVEC)
# Method in brief: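 Primary human umbilical vein endothelial cells in the 3C system were read 24 h after compound dosing. Total protein was stained with 0.1% sulforhodamine B after 10% TCA fixation and read at 560 nm, with bidirectional fitting against DMSO as baseline.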
SMILES,AC50,outcome
CN(C)c1ccc(C(=C2C=CC(=[N+](C)C)C=C2)c2ccc(N(C)C)cc2)cc1,4.93 µM (active),–
O=c1ccc2ccccc2o1,–,inactive
c1ccc2n[nH]nc2c1,–,inactive
CCCCCCCCOC(=O)c1cc(O)c(O)c(O)c1,20 µM (active),–
CC(C)(c1cc(Br)c(O)c(Br)c1)c1cc(Br)c(O)c(Br)c1,29.6 µM (active),–
CCN(Cc1cccc(S(=O)(=O)O)c1)c1ccc(C(=C2C=CC(=[N+](CC)Cc3cccc(S(=O)(=O)O)c3)C=C2)c2ccccc2S(=O)(=O)[O-])cc1,–,inactive
CC[C@@H]1C[C@H](N(Cc2cc(C(F)(F)F)cc(C(F)(F)F)c2)C(C)=O)c2cc(C(F)(F)F)ccc2N1C(=O)OC(C)C,–,inactive
CCN(Cc1cccnc1)C(=O)c1cccc(Cl)c1[C@]1(C)C(=O)N(Cc2ccc(OC)cc2OC)c2ccc(Cl)cc21,6.28 µM (active),–
Cc1ccc2oc(CN(Cc3ccccc3)C(=O)Nc3c(F)cc(F)cc3F)c(-c3ccc(Cl)cc3)c2c1,–,inactive
C[C@]12CC[C@@H]3c4ccc(O)cc4CC[C@H]3[C@@H]1CCC2=O,–,inactive
Cc1cc(F)ccc1-c1cc(N2CC[C@@H](O)[C@H]2CO)ncc1N(C)C(=O)C(C)(C)c1cc(C(F)(F)F)cc(C(F)(F)F)c1,9.17 µM (active),–
Cc1c2ccccc2c(C)c2c1ccc1ccccc12,13.4 µM (active),–
CCN(CC)C(=O)c1cc(S(=O)(=O)Cc2ccccc2)c(N2CCC(c3ccccc3)CC2)cc1N(CC)CCN(C)C,5.18 µM (active),–
CC1=CC(=O)/C(=C(/C)O)C(=O)O1,–,inactive
CCCCCCCCOc1ccc(C(=O)c2ccccc2)c(O)c1,28.7 µM (active),–
CN1C(=O)N(c2ccccc2Br)Cc2cnc(Nc3ccc4c(c3)OCC(CO)O4)nc21 (configuration not stated),20 µM (active),–
COCC(C)OCC(C)OCC(C)O (configuration not stated),–,inactive
CCCOC(=O)c1cc(O)c(O)c(O)c1,–,inactive
COc1cccc([C@H](O)C2CCN(CCc3ccc(F)cc3)CC2)c1OC,–,inactive
CC1(C)NC(=O)N(c2ccc([N+](=O)[O-])c(C(F)(F)F)c2)C1=O,–,inactive
c1ccc(C[n+]2cccc3ccccc32)cc1,–,inactive
Cc1oc2c(NC(=O)c3c(Cl)cccc3Cl)cccc2c1C(C)(C)O,25 µM (active),–
